Test results: PubChem BioAssay AID2113 (National Center for Advancing Translational Sciences (NCATS), 2009)
Results filed as inconclusive are left out. Where a call stands in place of a potency, no number is given. Activity calls are given as the source filed them. The call rests on the fitted dose curve; in most records, active means well fitted curve in either direction with a large enough effect; inconclusive means small, poorly fitted or top-dose-only effect; inactive means no such curve, though single readings can be large or run the other way. Residues, ends and D or L forms follow the SMILES beside them.

target: Lysosomal alpha-glucosidase (Homo sapiens) (UniProt P10253); experiment: Confirmation of Inhibitors and Activators of Human alpha-Glucosidase From Spleen Homogenate; conditions: alpha-glucosidase enzyme activity; series mostly up to 60.5 µM;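 on potency: fluorescence of 4-methylumbelliferone released from a fluorogenic glucopyranoside substrate at pH 5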
Method in brief: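 Fluorogenic assay using human spleen homogenate (1 ug) as enzyme source with 1 mM 4-methylumbelliferyl-alpha-D-glucopyranoside, pH 5.0 citrate buffer, 40 min at 37 C. 4-MU read (Ex 365/Em 440) after NaOH/glycine stop; AC50 from Hill fits.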
Potency means the concentration at half of the fitted maximal effect.

Structure (SMILES)	Potency
Cc1ccccc1-n1c(N)cc(=O)[nH]c1=S	inactive
CCc1ccc(N=CC23c4ccccc4C(c4ccccc42)C2C(=O)N(c4ccc(OC)cc4)C(=O)C23)cc1 (stereo not drawn)	inactive
CCCN1CNc2c(c(=O)[nH]c(=S)n2CCC(C)(C)C)C1	inactive
O=C(Nc1nnc(-c2cccc(F)c2)s1)Nc1ccccc1F	inactive
CCc1sc(-c2cc3ccc(O)cc3oc2=O)nc1-c1ccc(C)cc1	inactive
Cc1[nH]nc2c1C(c1ccc(OC(=O)c3ccco3)cc1)C(C#N)=C(N)O2 (stereo not drawn)	inactive
CCCC[C@H](NC(=O)[C@@H]1CCCN1C(=O)[C@H]1CCCN1C(=O)[C@H](Cc1ccccc1)NC(=O)[C@@H](Cc1c[nH]c2ccccc12)NC(=O)[C@H](C)NC(=O)[C@H](CCCN=C(N)N)NC(=O)OC(C)(C)C)C(N)=O (HELM PEPTIDE1{[CC(C)(C)OC(=O)[*:2]].R.A.[dW].F.[dP].P.[Nle].[am]}$$$$V2.0)	inactive
CCCN1CNc2c(c(=O)[nH]c(=S)n2CCc2ccc3c(c2)OCCO3)C1	15.8 µM (active)
CCCN1CNc2c(c(=O)[nH]c(=S)n2CCc2cc(OC)ccc2OC)C1	20 µM (active)
CCC1C(=O)NCCN1Cc1nc(-c2ccc(C)s2)oc1C (stereo not drawn)	inactive
CN(C)C=Nc1nc2ccccc2nc1N1CCCC1	inactive
Cc1cccn2c(=O)c(/C=C(\C#N)C(=O)NC3CCS(=O)(=O)C3)c(N3CCC(C)CC3)nc12 (stereo not drawn)	11.2 µM (active)
CC(C)(C)OC(=O)NCCCC[C@H](NC(=O)c1[nH]cnc1C(=O)Nc1ccc(CNC(=O)OC(C)(C)C)cc1)C(=O)OC(C)(C)C	inactive
